In PubChem BioAssay AID1347071 (National Center for Advancing Translational Sciences (NCATS), 2019):
Among all 410,000 compounds or so, about 260 (0.063%) were called active. Inconclusive results (about 2%) are left out. Calls come from the whole dose curve; as a rule, active = well fitted activation curve with a large enough effect; inconclusive = small, poorly fitted or top-dose-only effect; inactive = no such curve, though single readings can be large or run the other way. Many of the other results were omitted from the sample, so actives are more common in it than they were.

Assay: qHTS for compounds that reverse cellular toxicity of Amyloid beta (A-beta) peptide in yeast: Primary Screen; note: nearly all actives have a fitted effect of over 55% in size
Conditions: yeast expressing A-beta42, growth rescue, OD600, 48 h; series mostly up to 46.1 µM; growth rescue: at the top concentration
Source text: The A-beta peptide is produced by the processing of the amyloid precursor protein (APP) by two proteases, beta and gamma secretases. […] A-beta42 is regarded as the most amyloidogenic form due to its hydrophobicity; however, precisely how A-beta42 induces neurotoxicity is unclear. To understand further this biology and its potential therapeutic implications for human neurodegenerative disease, a quantitative high-throughput screen for compounds that reverse the cellular toxicity of the A-beta peptide was developed. A yeast based screen was used because it recapitulates the salient feature of protein mis-folding disorder accurately. This cell-based phenotypic screen provides a significant, unbiased advantage by letting the compounds and models inform us which proteins or pathways are most relevant. The ideal chemical candidates would therefore have activity in both our primary yeast and secondary neuronal toxicity assays, as well as in mouse models. They will be valuable tools for dissecting diverse protein homeostasis pathologies and could potentially become the focus for future pre-clinical development. For this luminescence assay, inhibition of A-beta rescues the toxic effect in the yeast cell, resulting in increase of signals and the desired phenotype of "Activator". This screen is run against the Molecular Libraries Small Molecule Repository (MLSMR) and the NCGC Sytravon Library Collection.
NIH Chemical Genomics Center [NCGC]
NIH Molecular Libraries Probe Centers Network [MLPCN]
Assay Submitter (PI): Susan Lindquist, Whitehead Institute, Massachusetts Institute of Technology
[1] Vassar R,et al (1999). Beta-secretase cleavage of Alzheimer's amyloid precursor protein by the transmembrane aspartic protease BACE. Science. 286: 735-741.
[2] Yan R, et al (1999). Membrane-anchored aspartyl protease with Alzheimer's disease beta-secretase activity. Nature. 402: 533-536.
Two and a half microliter / well of yeast growth medium were dispensed in a 1536 assay plate. Compounds were pinned using the Kalypsys robotic system followed by addition of 2.5 uL / well yeast solution. The assay plates were incubated at 30 C. After 48 hr, the absorbance signal at 600 nm was obtained using the PerkinElmer ViewLux plate reader to assess yeast growth. The data was normalized to the positive control of an equimolar mixture of ferric chloride (FeCl3) and clioquinol and to the negative control DMSO.

| Compound | growth rescue | Potency |
| --- | --- | --- |
| CC1CCCN(S(=O)(=O)c2ccc3[nH]c(=O)cc(C(=O)NCCc4ccc(Cl)cc4)c3c2)C1 (stereo not given) | -5.68% (inactive) | – |
| O=C(Nc1cc(Cl)cc(Cl)c1)c1ccc2c(c1)N(Cc1cccc(Cl)c1)C(=O)c1ccccc1S2=O (stereo not given) | -1.8% (inactive) | – |
| CCS(=O)(=O)N1CCc2cc(C(=O)NCc3ccc(OC)cc3)ccc21 | -14% (inactive) | – |
| COc1ccc(Cn2c(C(=O)O)c(CNCc3cccc(OC)c3)c3ccc(C)cc32)cc1 | -9.33% (inactive) | – |
| CC1=C(C(=O)Nc2ccccc2Cl)C(c2cccs2)n2ncnc2N1 (stereo not given) | -18.5% (inactive) | – |
| N#Cc1ccc(-c2nc3c(Cl)cc(C(F)(F)F)cn3c2Cc2ccccc2C(F)(F)F)cc1 | 5.35% (inactive) | – |
| CCOC(=O)c1cc(NC(=O)c2ccc(F)cc2)c(=O)n2c1oc1ccccc12 | -10.2% (inactive) | – |
| Cn1c(=O)c2c(-c3ccccc3Br)n(Cc3ccccc3)cc2n(C)c1=O | -12.3% (inactive) | – |
| CC(C)S(=O)(=O)c1oc(-c2ccc(F)cc2)nc1S(=O)(=O)c1ccc(F)cc1 | -8.6% (inactive) | – |
| Cc1c(Cl)cccc1NC(=S)N(Cc1ccccc1)Cc1cccnc1 | 10.9% (inactive) | – |
| COc1cccc(C(=O)NC2(C(F)(F)F)C(=O)Nc3c2c(=O)[nH]c(=O)n3-c2ccc(C)cc2)c1 (stereo not given) | -11.2% (inactive) | – |
| O=C(CSc1ccc([N+](=O)[O-])cn1)Nc1ccc(N2CCOCC2)c(Cl)c1 | – | 22.4 µM (active) |
| COc1ccc(CN2CCc3nc(Nc4ccccc4)ncc3C2)c(OC)c1OC | 4.24% (inactive) | – |
| Cc1nn(C(C)C(=O)Nc2ccc(C(C)C)cc2)c(=O)c2c1sc1ccccc12 (stereo not given) | 17.1% (inactive) | – |
| COc1ccccc1CN1CCC(CNC(=O)c2cnn(-c3ccccc3Cl)c2C2CCN(C(=O)OC(C)(C)C)CC2)CC1 | 12.1% (inactive) | – |
| COc1ccc(CCN2C(=O)c3oc4cc(C)cc(C)c4c(=O)c3C2c2ccccc2F)cc1OC (stereo not given) | -7.53% (inactive) | – |
| CCn1c(CN2CCC(C)CC2)nc2cc(NC(=O)c3ccccc3[N+](=O)[O-])ccc21 | 0.862% (inactive) | – |
| Cc1nn(-c2ccc(F)cc2)c(-n2cccc2)c1C(=O)N1CCN(c2ccccc2)CC1 | -18.4% (inactive) | – |
| CC(Sc1oc(-c2ccco2)nc1S(=O)(=O)c1ccc(Br)cc1)c1ccccc1 (stereo not given) | -9.26% (inactive) | – |
| CCOC(=O)c1ccc(N2C(=O)c3n[nH]c(-c4ccco4)c3C2c2ccc(O)cc2)cc1 (stereo not given) | -17% (inactive) | – |

| Compound | growth rescue | Potency |
| --- | --- | --- |
| CCOC(=O)c1c(NC(=O)/C(C#N)=C/c2ccccc2)sc2c1CCC2 | -4.42% (inactive) | – |
| COc1cccc(-n2cc(C(=O)NCc3cccc(Cl)c3)c3ccccc3c2=O)c1 | -6.71% (inactive) | – |
| CCn1cc(C(=O)N2CCN(c3cc(C)ccc3C)CC2)c(=O)c2cc(S(=O)(=O)N(C)C3CCCCC3)ccc21 | 4.49% (inactive) | – |
| CCCNC(=S)N1CCC(NC(=O)c2ccc(OC)cc2)CC1 | -10.6% (inactive) | – |
| CCC(=O)N1c2ccccc2CC1C(=O)N1CCN(c2ccccc2)CC1 (stereo not given) | -3.88% (inactive) | – |
| CCCCOC(=O)CSc1ncnc2sc3c(c12)CCC(C)C3 (stereo not given) | -2.39% (inactive) | – |
| CCOC(=O)c1nnn(CC(=O)NC(=O)Nc2ccccc2F)c1C(=O)OCC | -5.8% (inactive) | – |
| CNS(=O)(=O)c1ccc2c(c1)[nH]c(=S)n2C | 1.96% (inactive) | – |
| COc1ccc(Cn2ccn(CC(=O)Nc3cc(C)ccc3C)c(=O)c2=O)cc1 | 2.18% (inactive) | – |
| CCc1cccc(NC(=O)Cn2nc(CC)n3c(cc4cc(C)ccc43)c2=O)c1 | 2.28% (inactive) | – |
| COc1ccc(C(=O)NC(=S)NC2CCCCC2)cc1 | – | 12.6 µM (active) |
| Cc1cccc(C)c1NC(=S)N(Cc1cccnc1)Cc1ccccc1Cl | 17.9% (inactive) | – |
| CCOC(=O)c1cc2c(=O)n3ccccc3nc2n(CCCOC)c1=NC(=O)C(C)Oc1ccccc1 (stereo not given) | -6.19% (inactive) | – |
| CC(C)CC(=O)N/C(N)=N/c1nc2ccccc2s1 | – | 11.2 µM (active) |
| CCCn1c2ccccc2c2cnn(CC(=O)N3CCCC(C(=O)OCC)C3)c(=O)c21 (stereo not given) | 13.4% (inactive) | – |
| CCCn1c(=S)[nH]c2ccc(C(F)(F)F)cc21 | 31.8% (inactive) | – |
| CCOc1ccc(NC(=O)CCC(=O)N2CC(C)Oc3ccc(C)cc32)cc1 (stereo not given) | 7.46% (inactive) | – |
| CCn1c(CNC(=O)C23CC4CC(CC(C4)C2)C3)nnc1SCC(=O)Nc1ccc(OC)cc1 | -8.21% (inactive) | – |
| COc1cc(OC)c(NC(=O)c2nc(-c3ccncc3)no2)cc1Cl | -15.5% (inactive) | – |
| COc1cccc(-c2cc(C(=O)Nc3ccc(C)cc3)[nH]n2)c1 | -6.21% (inactive) | – |

| Compound | growth rescue | Potency |
| --- | --- | --- |
| FC(F)(F)c1ccccc1Cc1c(-c2ccccc2)nc2c3ccccc3ccn12 | – | 12.6 µM (active) |
| CCOC(=O)N1CCc2c(sc3c2c(=O)n(Cc2ccccc2)c(=O)n3CC(=O)Nc2cccc(C)c2)C1 | 1.66% (inactive) | – |
| CCOc1ccc(-n2c(C)nc3c(cnn3-c3ccc(C)cc3)c2=O)cc1 | 6.45% (inactive) | – |
| COc1ccc(N2CCN(C(=O)CSCc3nc(-c4ccccc4Cl)oc3C)CC2)cc1 | -16.8% (inactive) | – |
| COc1ccc(-c2nn(CC(=O)NC3CCCC3)c3c2cnc2ccc(F)cc23)cc1 | -2.71% (inactive) | – |
| CCc1ccc(NC(=O)c2nn(-c3ccc(C)cc3)c(=O)n(C)c2=O)cc1 | -10.6% (inactive) | – |
| COc1ccc(CCNC(=O)c2cc3cccc4c3n2CC(C)S4)c(OC)c1OC (stereo not given) | -11.1% (inactive) | – |
| CC1=C(c2ccc(C)cc2)S(=O)(=O)NC1=NCCCN1CCN(c2cc(C)ccc2C)CC1 | 7.63% (inactive) | – |
| CCCc1nc2c3ccccc3ccn2c1Cc1ccccc1C(F)(F)F | -73.2% (inactive) | – |
| COc1ccc(S(=O)(=O)N2CCN(C(=O)NC3CCCCC3)CC2)cc1 | -11% (inactive) | – |
| CCc1ccc(NC(=O)CN2C(=O)C(c3ccccc3)=NC23CCCCCC3)cc1 | -33.6% (inactive) | – |
| COc1cc(CNCCSc2nnnn2C)ccc1OCc1ccc(Cl)cc1Cl | -20.7% (inactive) | – |
| COc1ccc(-c2cn3nc(N4CCCC(C(=O)NCCCOC(C)C)C4)sc3n2)cc1 (stereo not given) | -9.82% (inactive) | – |
| COc1cc(C(=O)Nc2ccc(OCc3cc(=O)n4cc(C)sc4n3)cc2)cc(OC)c1OC | -12.8% (inactive) | – |
| Cc1ccc(N2CCN(C(=O)CCc3c(C)nc4c(c3C)c(=O)n(C)c(=O)n4C)CC2)c(C)c1 | -7.12% (inactive) | – |
| O=c1cc(COc2cccc(C(F)(F)F)c2)nc2sc3c(n12)CCCC3 | 2.31% (inactive) | – |
| CCN1C(=O)c2ccccc2S(=O)c2ccc(C(=O)NCc3ccc(F)cc3)cc21 (stereo not given) | 16.3% (inactive) | – |
| COc1ccc2cc(CNc3ccc(OC)c(OC)c3)c(=O)n(CC(=O)Nc3ccccc3F)c2c1 | -11% (inactive) | – |
| Cc1cccc(Cn2c(CN3CCC(C(=O)NCc4ccccc4Cl)CC3)cc3ccccc32)c1 | 10.4% (inactive) | – |
| COCCn1c(SCC(=O)c2cc(C)ccc2C)nc2cc(C(=O)NC3CCCC3)ccc2c1=O | -7.47% (inactive) | – |
